Reference: PubChem BioAssay AID743311 (Broad Institute, 2014)
Potency and affinity values are given separately. Unmarked numbers belong to inactive results. Calls of active or inactive are those of the source. No rule for the calls is given here.

Test: toxicity to HepG2 liver cells – cell-based, plate reader, dry powder, set 6, cytotoxicity control, dose response (AID 743311)
Conditions: series mostly up to 26 µM; activity change, negative = cytotoxicity: at the top concentration

SMILES	activity change, negative = cytotoxicity [%]	outcome
Cc1cc2ncn(CCOc3ccccc3)c2cc1C	-8.27	
CSc1nc2ccccc2n1CCOc1ccccc1	-20.3	
CC(C)(C)c1ccc(OCCn2c(CO)nc3ccccc32)cc1	-2.48	
CSc1nc2ccccc2n1CCOc1cc(C)ccc1C(C)C	4.69	
Clc1ccc(OCCn2cnc3ccccc32)cc1	13.3	
Cc1ccc(C(C)C)c(OCCn2c(=S)[nH]c3ccccc32)c1	9.57	
Cc1ccc(OCCn2cnc3ccccc32)c(C)c1	0.724	
CC(C)(C)c1ccc(OCCn2cnc3ccccc32)cc1	4.09	
FC(F)(F)c1cccc(OCCn2cnc3ccccc32)c1	27.1	
Cc1cccc(OCCn2c(=S)[nH]c3ccc(C(F)(F)F)cc32)c1	0.759	
COc1ccccc1OCCn1c(=S)[nH]c2ccccc21	10.4	
Cc1ccc(C(C)C)c(OCCn2c(NC#N)nc3ccccc32)c1	3.67	
Cc1cccc(OCCn2c(=S)[nH]c3c(F)cccc32)c1		inactive
CCCCc1nc2ccccc2n1CCOc1ccccc1	16.6	
CCSc1nc2ccccc2n1CCOc1ccccc1	31.5	
Fc1ccc2c(c1)[nH]c(=S)n2CCOc1ccccc1		inactive
COc1ccccc1OCCn1c(SC)nc2ccccc21	5.77	
Cc1cccc(OCCn2cnc3ccccc32)c1	19.8	
OCc1nc2ccccc2n1CCOc1ccccc1	6.61	
CC(C)Oc1cccc(OCCn2cnc3ccccc32)c1	-12.9	
CSc1nc2ccccc2n1CCOc1ccc(C)cc1	20	
